# PubChem BioAssay (EPA / NIEHS)
# Values joined by “and” are separate entries in the source; they are usually repeats but may differ in a detail not shown here. Equal entries are not always repeated. A structure can be active in one record and inactive in another. Active and inactive are the calls of the source. Rule for the calls: active = hit-call score of the fitted dose curve at least 0.9, where 1 is the maximum; inactive = score below 0.9.
# Assay: ATG_PXRE_CIS: Attagene CIS-FACTORIAL HepG2 Assay for human Pregnane X Receptor Element (PXRE) (AID 2282957)
# Conditions: HepG2 Attagene CIS-FACTORIAL PXRE reporter, mRNA; actives raise or lower the signal
# Method: ATG_CIS is a cell-based, multiplexed-readout assay that uses HepG2, a human liver cell line, with measurements taken at 24 hours after chemical dosing in a 24-well plate.ATG_PXRE_CIS is one of 52 assay component(s) measured or calculated from the ATG_CIS assay. It is designed to make measurements of mRNA induction, a form of inducible reporter, as detected with fluorescence intensity signals by Reverse transcription polymerase chain reaction (RT-PCR) and Capillary electrophoresis technology.Data from the assay component ATG_PXRE_CIS was analyzed into 1 assay endpoint. This assay endpoint, ATG_PXRE_CIS, was analyzed with bidirectional fitting relative to DMSO as the negative control and baseline of activity. Using a type of inducible reporter, measures of mRNA for gain or loss-of-signal activity can be used to understand the reporter gene at the transcription factor-level as they relate to the gene NR1I2. Furthermore, this assay endpoint can be referred to as a primary readout, because this assay has produced multiple assay endpoints where this one serves a reporter gene function. To generalize the intended target to other relatable targets, this assay endpoint is annotated to the nuclear receptor intended target family, where the subfamily is non-steroidal.
# Human liver HepG2 cells are transiently transfected with multiple reporter transcription units (MRTUs) in 6-well plates using FuGene 6 reagent (Roche; 3 ml FuGene/1 mg DNA). The MRTU constructs are regulated by a cis-regulating element (promoter). […] A major difference between the CIS and TRANS system is that in CIS activities of endogenous TFs are measured, whereas the TRANS assay evaluates changes in activities of exogenous, chimeric NR-Gal4 proteins. […] At the end of 24 hour incubation, total RNA was isolated using TriZol reagent (Invitrogen). The isolated RNA is then reverse-transcribed using oligo(dT) primer and Mo-MLV reverse transcriptase (Invitrogen) with DNAse I (Ambion) treatment for 30 min. The one-tenth of the produced cDNA was amplified by PCR using Taq DNA polymerase (Invitrogen) and two reporter sequence-specific primers. The PCR products were fluorescently labeled by primer extension with 6-arboxyfluorescein (6-FAM) 5'-labeled reporter sequence-specific primer (2 min at 95 C, 20 s at 68 C and 10 min at 72 C) and these products were digested with 5U of HpaI (New England Biolabs) for 2h at 37 C. The fragments were purified using Qiaquick PCR columns (Qiagen), analyzed on an ABI 3130xL genetic analyzer (Applied Biosystems) with peak positions identified by using a set of X-rhodamine (ROX)-labeled MapMarker1000 molecular weight standards (BioVentures). The raw capillary electrophoresis data was processed using Attagraph software (Attagene).
Structure (SMILES),outcome,AC50
Nc1nc(Cl)nc2c1ncn2[C@H]1C[C@H](O)[C@@H](CO)O1,inactive,
CSc1ccc(Oc2ccc(S(N)(=O)=O)cc2CN(C)C)cc1C,,9.66 µM (active)
Cc1cc(Cc2ccc(N)c(C)c2)ccc1N,inactive,
CCCCCCCCCC[N+](C)(C)[O-],,79 µM (active)
Cc1cc(SC2=C(O)C[C@@](CCc3ccc(N)cc3)(C(C)C)OC2=O)c(C(C)(C)C)cc1CO,,1.55 µM (active)
NC(=Nc1ccccc1)Nc1ccccc1,inactive,
CC(C)c1cccc(C(C)C)c1NC(=O)NS(=O)(=O)c1cc(C(C)(C)O)co1,,16.7 µM (active)
CC(=O)OC1CC(C)OC(C)O1 (stereo not given),inactive,
CN(C)CCCN1c2ccccc2Sc2ccc(Cl)cc21,inactive,
Cc1c(C)c2c(c(C)c1O)CCC(C)(COc1ccc(CC3SC(=O)NC3=O)cc1)O2 (stereo not given),,2.01 µM (active)
c1ccc2occc2c1,inactive,
CC(=O)O[C@]1(C(C)=O)CC[C@H]2[C@@H]3C=C(Cl)C4=CC(=O)[C@@H]5C[C@@H]5[C@]4(C)[C@H]3CC[C@@]21C,inactive,184 µM (active) and 142 µM (active) and 61.5 µM (active)
O=Cc1ccccc1C=O,inactive,
CCOCCOCCO,inactive,
CN(C)C(=O)NC1(c2ccccc2)CCN(CC[C@@]2(c3ccc(F)c(F)c3)CN(C(=O)c3ccccc3)CCO2)CC1,,2.43 µM (active)
Oc1ccc(O)cc1,inactive,
O=C(O)CN(CC(=O)O)CC(=O)O,inactive,
CCCC(=O)O,inactive,
Cn1cnc2c1c(=O)[nH]c(=O)n2C,inactive,
CC(C)c1cccc(C(C)C)c1,inactive,

Structure (SMILES),outcome,AC50
CC(=O)CC(c1ccccc1)c1c(O)c2ccccc2oc1=O (stereo not given),,59.1 µM (active) and 59.7 µM (active)
NCCOCCOCCN,inactive,
CN(C)C(=O)NC1(c2ccccc2)CCN(CCC[C@]2(c3ccc(Cl)c(Cl)c3)CCCN(C(=O)c3ccccc3)C2)CC1,,0.119 µM (active)
COc1ccc(OC(F)(F)F)cc1CN[C@H]1CCCN[C@H]1c1ccccc1,,1.85 µM (active)
CCCCC(CC)CO (stereo not given),,27.5 µM (active)
CC(C)COC(=O)CCCCC(=O)OCC(C)C,inactive,
Oc1ccccc1O,inactive,
O=C(NS(=O)(=O)/C=C/c1cccs1)c1ccc(F)cc1Br,,13.7 µM (active)
COC(=O)CCC(=O)OC,inactive,
O=NO,inactive,
COc1ccc(C(=O)Nc2nc3ccccc3c(NCc3ccccc3)c2C#N)cc1,,0.641 µM (active)
O=C(O)c1[nH]n(-c2ccc(S(=O)(=O)O)cc2)c(=O)c1N=Nc1ccc(S(=O)(=O)O)cc1,,69.5 µM (active)
Cc1ccc(-c2cc(C(F)(F)F)nn2-c2ccc(S(N)(=O)=O)cc2)cc1,,2.58 µM (active)
O=C1O[C@H]([C@H](O)CO)C(O)=C1O,inactive,
CS(=O)(=O)c1ccc([C@@H](C[C@H]2CCC(=O)C2)C(=O)Nc2cnccn2)cc1Cl,inactive,
CCC(C)N(C)C(=O)c1cc2ccccc2c(-c2ccccc2Cl)n1 (stereo not given),,0.135 µM (active)
CC(=O)O,inactive,
CCCCCCC(CCCCCCCCCCC(=O)OCC(COC(C)=O)OC(C)=O)OC(C)=O (stereo not given),,50 µM (active)
CCCCC(CC)COP(=O)(OCC(CC)CCCC)OCC(CC)CCCC (stereo not given),,0.339 µM (active)
